Source: PubChem BioAssay (EPA / NIEHS)
Records with an inconclusive call do not appear. Activity calls are given as the source filed them. The calls were made as follows, unless noted: active = hit-call score of the fitted dose curve at least 0.9, where 1 is the maximum; inactive = score below 0.9.

Experiments:
[1] = biological target: Oxysterols receptor LXR-alpha (Homo sapiens) (UniProt Q13133); assay: ATG_LXRa_TRANS: Attagene TRANS-FACTORIAL HepG2 Assay for human Liver X Receptor alpha (LXRa) (AID 2282980; active = hit-call score of the fitted dose curve at least 0.9, where 1 is the maximum); conditions: HepG2 Attagene TRANS reporter, LXRa transactivation
Outline: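 Transient HepG2 transfectants, 24 h dosing, RT-PCR/CE mRNA reporter quantitation; gain-of-signal vs DMSO.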

[2] = biological target: Oxysterols receptor LXR-beta (Homo sapiens) (UniProt P55055); assay: ATG_LXRb_TRANS: Attagene TRANS-FACTORIAL HepG2 Assay for human Liver X Receptor beta (LXRb) (AID 2282981; active = hit-call score of the fitted dose curve at least 0.9, where 1 is the maximum); conditions: HepG2 Attagene TRANS GAL4-LXRb reporter, mRNA
Outline: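 Cells: HepG2, transiently transfected with GAL4-UAS reporter units plus LXRb-Gal4 fusion. Treatment: 24 h. Detection: reporter mRNA by RT-PCR, 6-FAM labelling, HpaI digestion, capillary electrophoresis.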

[3] = biological target: Hepatocyte nuclear factor 4-alpha (Homo sapiens) (UniProt P41235); assay: ATG_HNF4a_TRANS: Attagene TRANS-FACTORIAL HepG2 Assay for human Hepatocyte Nuclear Factor 4 alpha (HNF4a) (AID 2282982; active = hit-call score of the fitted dose curve at least 0.9, where 1 is the maximum); conditions: HepG2 HNF4a transactivation reporter, mRNA readout
Outline: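 Transfected HepG2 reporter cells are dosed for 24 h; reporter RNA is reverse-transcribed, amplified, fluorescently labelled and HpaI-digested before CE sizing. Positive-direction fit against DMSO.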

[4] = ATG_M_32_TRANS: Attagene TRANS-FACTORIAL HepG2 Assay for M32 Transcription Factor (Internal Marker) (AID 2282984; active = hit-call score of the fitted dose curve at least 0.9, where 1 is the maximum;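 also: transcript level of a background control reporter unit measured by RT-PCR and capillary electrophoresis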); conditions: HepG2 Attagene TRANS M32 internal marker reporter
Outline: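 Using transiently transfected HepG2 cells exposed to test chemicals for 24 h, reporter transcripts are converted to labelled cDNA fragments and quantified by capillary electrophoresis. DMSO defines the activity baseline.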

[5] = biological target: Nuclear receptor subfamily 4 group A member 2 (Homo sapiens) (UniProt P43354); assay: ATG_NURR1_TRANS: Attagene TRANS-FACTORIAL HepG2 Assay for human Nuclear Receptor Related Protein 1 (NURR1) (AID 2282985; active = hit-call score of the fitted dose curve at least 0.9, where 1 is the maximum); conditions: HepG2 Attagene TRANS reporter, mRNA readout
Outline: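 Cells: HepG2, transiently transfected. Exposure: 24 h. Detection: fluorescence of labelled RT-PCR products separated by capillary electrophoresis; upward fit versus DMSO.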

[6] = biological target: Transcriptional activator Myb (Homo sapiens) (UniProt P10242); assay: ATG_Myb_CIS: Attagene CIS-FACTORIAL HepG2 Assay for human Myeloblastosis (Myb) Proto-Oncogene Transcription Factor (AID 2282986); conditions: HepG2 Attagene CIS-FACTORIAL Myb reporter transcription; actives raise or lower the signal
Outline: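 Endogenous transcription factor activity at a Myb-responsive cis element is reported in human liver HepG2 cells after 24 h chemical treatment. Reporter mRNA is detected by RT-PCR and capillary electrophoresis fluorescence, with DMSO as baseline.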

[7] = biological target: Nuclear respiratory factor 1 (Homo sapiens) (UniProt Q16656); assay: ATG_NRF1_CIS: Attagene CIS-FACTORIAL HepG2 Assay for human Nuclear Respiratory Factor 1 (NRF1) Orphan Gene (AID 2282987); conditions: HepG2 NRF1 cis-element reporter, Attagene multiplex; actives raise or lower the signal
Outline: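 Human hepatoma HepG2 cells carrying transfected promoter-regulated reporter units were incubated with test chemicals for 24 h. Reporter transcripts were measured by RT-PCR plus capillary electrophoresis, and endpoints derived by bidirectional fitting with DMSO as baseline.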

[8] = ATG_NFI_CIS: Attagene CIS-FACTORIAL HepG2 Assay for human Nuclear Factor I (NFI) (AID 2282989); conditions: HepG2 cis-regulatory reporter, NFI response element transcription; actives raise or lower the signal
Outline: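 HepG2, transient MRTU, 24 h exposure; RNA→cDNA→PCR→FAM label→HpaI→CE fluorescence. Bidirectional fit, DMSO = baseline.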

[9] = biological target: Myc proto-oncogene protein (Homo sapiens) (UniProt P01106); assay: ATG_Myc_CIS: Attagene CIS-FACTORIAL HepG2 Assay for human Myelocytomatosis (Myc) Proto-Oncogene Transcription Factor (AID 2282990); conditions: HepG2, Attagene cis-reporter transcription factor activity; actives raise or lower the signal
Outline: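 HepG2, transient MRTU transfection (cis promoters, endogenous TFs); 24 h dosing; TriZol RNA → oligo(dT) RT → PCR → 6-FAM primer extension → HpaI cut → CE. Bidirectional fit vs DMSO.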

[10] = ATG_NF_kB_CIS: Attagene CIS-FACTORIAL HepG2 Assay for human Nuclear Factor Kappa B (NF-kB) (AID 2282991); conditions: HepG2 Attagene cis-factorial NF-kB reporter mRNA; actives raise or lower the signal
Outline: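 Multiplexed cis-reporter assay in transiently transfected HepG2. 24 h treatment; RNA isolated, RT-PCR, labelled fragments resolved by CE. DMSO baseline.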

[11] = ATG_NRF2_ARE_CIS: Attagene CIS-FACTORIAL HepG2 Assay for human Nuclear Factor Erythroid 2 Related Factor 2 (NFR2) response to Antioxidant Response Elements (ARE) (AID 2282992); conditions: HepG2 Attagene ARE/NRF2 reporter, transcription factor activity; actives raise or lower the signal;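 as to AC50: reporter mRNA level measured by RT-PCR and capillary electrophoresis fluorescence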
Outline: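 Cis-factorial assay: transfected HepG2 reporter library, 24 h dosing, mRNA readout via RT-PCR/CE; DMSO-referenced bidirectional analysis.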

[12] = ATG_Oct_MLP_CIS: Attagene CIS-FACTORIAL HepG2 Assay for human Octamer-Binding Transcription Factor (Oct) (AID 2282993); conditions: HepG2 Attagene cis-factorial Oct reporter, mRNA; actives raise or lower the signal
Outline: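 Multiplexed cis-reporter assay in human liver HepG2 cells, 24 h incubation. Reporter RNA amplified and labelled, then resolved by capillary electrophoresis; DMSO serves as negative control and baseline.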

[13] = biological target: Cellular tumor antigen p53 (Homo sapiens) (UniProt P04637); assay: ATG_p53_CIS: Attagene CIS-FACTORIAL HepG2 Assay for human p53 Transcription Factor (AID 2282994); conditions: HepG2 p53 cis-element reporter, Attagene mRNA; actives raise or lower the signal
Outline: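 Using HepG2 hepatoma cells carrying cis-acting multiplexed reporters, mRNA induction is detected after a 24 h exposure. Gain- and loss-of-signal responses are fitted relative to DMSO-treated cells.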

[14] = biological target: Bile acid receptor (Homo sapiens) (UniProt Q96RI1); assay: ATG_FXR_TRANS: Attagene TRANS-FACTORIAL HepG2 Assay for Farnesoid X Receptor (FXR) (AID 2282979; active = hit-call score of the fitted dose curve at least 0.9, where 1 is the maximum;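 also: hits raise reporter mRNA above DMSO so AC50 marks FXR activation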); conditions: HepG2 Attagene TRANS FXR-GAL4 reporter transcription
Outline: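 Chimeric FXR-GAL4 activity in transiently transfected human HepG2 liver cells is scored as induction of reporter mRNA after 24 h of dosing. Detection uses RT-PCR with fluorescent labelling and capillary electrophoresis, with DMSO serving as baseline.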

[15] = ATG_M_06_TRANS: Attagene TRANS-FACTORIAL HepG2 Assay for M06 Transcription Factor (Internal Marker) (AID 2282983; active = hit-call score of the fitted dose curve at least 0.9, where 1 is the maximum;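 also: reporter transcript level by RT-PCR then capillary electrophoresis fluorescence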); conditions: HepG2 Attagene TRANS M06 internal marker reporter
Outline: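 Measured by capillary electrophoresis of fluorescently labelled RT-PCR products, this endpoint reflects reporter mRNA in HepG2 cells harbouring exogenous NR-GAL4 reporter constructs after 24 h exposure, with DMSO as baseline.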

Measured: AC50

Chain of Nuclear receptor subfamily 4 group A member 2 (Homo sapiens) (P43354 whole entry, looked up): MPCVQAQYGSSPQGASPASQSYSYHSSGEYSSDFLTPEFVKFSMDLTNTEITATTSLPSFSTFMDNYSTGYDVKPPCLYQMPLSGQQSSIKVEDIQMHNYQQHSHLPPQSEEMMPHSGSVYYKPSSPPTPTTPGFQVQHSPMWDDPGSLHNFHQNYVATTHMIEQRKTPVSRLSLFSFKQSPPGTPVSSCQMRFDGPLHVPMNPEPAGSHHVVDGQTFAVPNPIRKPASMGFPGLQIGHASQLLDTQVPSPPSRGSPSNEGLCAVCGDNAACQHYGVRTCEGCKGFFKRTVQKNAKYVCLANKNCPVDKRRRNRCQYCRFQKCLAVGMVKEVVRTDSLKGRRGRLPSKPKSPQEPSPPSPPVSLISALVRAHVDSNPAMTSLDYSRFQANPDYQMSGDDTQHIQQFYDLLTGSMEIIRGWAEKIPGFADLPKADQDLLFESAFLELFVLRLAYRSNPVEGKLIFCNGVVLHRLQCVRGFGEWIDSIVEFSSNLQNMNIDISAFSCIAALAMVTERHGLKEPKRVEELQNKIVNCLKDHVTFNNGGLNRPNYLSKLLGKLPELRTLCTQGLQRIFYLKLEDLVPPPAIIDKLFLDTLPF
Chain of Bile acid receptor (Homo sapiens) (Q96RI1 whole entry, looked up, the tested form may be a part): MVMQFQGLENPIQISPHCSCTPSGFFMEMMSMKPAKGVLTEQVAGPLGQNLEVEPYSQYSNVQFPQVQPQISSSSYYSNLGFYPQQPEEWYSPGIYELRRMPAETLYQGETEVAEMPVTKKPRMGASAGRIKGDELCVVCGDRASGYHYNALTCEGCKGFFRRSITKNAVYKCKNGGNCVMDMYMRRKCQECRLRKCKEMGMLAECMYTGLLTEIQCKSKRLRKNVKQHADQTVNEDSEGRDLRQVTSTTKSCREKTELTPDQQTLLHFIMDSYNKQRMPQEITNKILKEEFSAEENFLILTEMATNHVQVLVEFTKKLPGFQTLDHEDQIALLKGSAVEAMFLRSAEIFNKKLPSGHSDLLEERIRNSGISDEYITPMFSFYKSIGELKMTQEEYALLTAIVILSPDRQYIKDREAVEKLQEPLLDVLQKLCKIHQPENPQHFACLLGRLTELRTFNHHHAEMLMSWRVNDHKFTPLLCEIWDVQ
Chain of Oxysterols receptor LXR-beta (Homo sapiens) (P55055 whole entry, looked up, the tested form may be a part): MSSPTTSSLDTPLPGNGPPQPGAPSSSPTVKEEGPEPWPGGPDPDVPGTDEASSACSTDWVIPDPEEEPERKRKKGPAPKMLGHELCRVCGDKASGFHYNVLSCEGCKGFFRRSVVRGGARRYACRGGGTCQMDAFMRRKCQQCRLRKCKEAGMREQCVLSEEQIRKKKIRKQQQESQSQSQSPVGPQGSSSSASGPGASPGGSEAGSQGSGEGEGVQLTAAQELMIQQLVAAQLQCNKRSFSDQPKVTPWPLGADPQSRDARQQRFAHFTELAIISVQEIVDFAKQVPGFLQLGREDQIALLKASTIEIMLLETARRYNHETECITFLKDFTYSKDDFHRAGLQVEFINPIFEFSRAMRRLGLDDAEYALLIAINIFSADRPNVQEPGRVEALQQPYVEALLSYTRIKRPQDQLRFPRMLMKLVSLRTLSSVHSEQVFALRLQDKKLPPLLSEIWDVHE
Chain of Nuclear respiratory factor 1 (Homo sapiens) (Q16656 whole entry, looked up): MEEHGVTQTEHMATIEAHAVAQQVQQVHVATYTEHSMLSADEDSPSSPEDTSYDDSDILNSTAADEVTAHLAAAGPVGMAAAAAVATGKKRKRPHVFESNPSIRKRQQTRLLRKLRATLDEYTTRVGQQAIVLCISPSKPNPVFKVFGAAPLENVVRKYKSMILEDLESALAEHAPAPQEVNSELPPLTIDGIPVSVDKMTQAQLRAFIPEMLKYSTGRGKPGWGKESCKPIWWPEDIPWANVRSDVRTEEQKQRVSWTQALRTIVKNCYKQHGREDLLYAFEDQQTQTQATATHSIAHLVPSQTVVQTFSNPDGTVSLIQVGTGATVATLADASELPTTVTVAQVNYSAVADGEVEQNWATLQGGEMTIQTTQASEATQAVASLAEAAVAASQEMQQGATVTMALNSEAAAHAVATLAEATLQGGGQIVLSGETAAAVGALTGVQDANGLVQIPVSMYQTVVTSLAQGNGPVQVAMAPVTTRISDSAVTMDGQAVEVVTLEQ
Chain of Transcriptional activator Myb (Homo sapiens) (P10242 whole entry, looked up): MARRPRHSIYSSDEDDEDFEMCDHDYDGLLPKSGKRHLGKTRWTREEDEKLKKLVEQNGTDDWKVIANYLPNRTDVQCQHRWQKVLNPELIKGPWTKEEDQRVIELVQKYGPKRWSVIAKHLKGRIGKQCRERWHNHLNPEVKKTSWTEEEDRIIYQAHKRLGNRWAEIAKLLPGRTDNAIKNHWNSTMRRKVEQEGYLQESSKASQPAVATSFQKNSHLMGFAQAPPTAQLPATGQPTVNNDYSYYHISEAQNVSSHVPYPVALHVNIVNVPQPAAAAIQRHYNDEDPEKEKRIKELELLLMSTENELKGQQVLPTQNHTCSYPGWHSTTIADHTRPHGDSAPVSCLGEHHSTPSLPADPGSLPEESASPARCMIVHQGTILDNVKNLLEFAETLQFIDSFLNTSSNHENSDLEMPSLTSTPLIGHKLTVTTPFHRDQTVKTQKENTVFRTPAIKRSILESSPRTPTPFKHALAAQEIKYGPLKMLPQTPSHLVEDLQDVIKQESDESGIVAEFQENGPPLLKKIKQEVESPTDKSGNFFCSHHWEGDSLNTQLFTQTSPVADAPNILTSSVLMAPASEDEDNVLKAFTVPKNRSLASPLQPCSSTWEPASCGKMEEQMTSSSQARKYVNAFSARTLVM
Chain of Oxysterols receptor LXR-alpha (Homo sapiens) (Q13133 whole entry, looked up): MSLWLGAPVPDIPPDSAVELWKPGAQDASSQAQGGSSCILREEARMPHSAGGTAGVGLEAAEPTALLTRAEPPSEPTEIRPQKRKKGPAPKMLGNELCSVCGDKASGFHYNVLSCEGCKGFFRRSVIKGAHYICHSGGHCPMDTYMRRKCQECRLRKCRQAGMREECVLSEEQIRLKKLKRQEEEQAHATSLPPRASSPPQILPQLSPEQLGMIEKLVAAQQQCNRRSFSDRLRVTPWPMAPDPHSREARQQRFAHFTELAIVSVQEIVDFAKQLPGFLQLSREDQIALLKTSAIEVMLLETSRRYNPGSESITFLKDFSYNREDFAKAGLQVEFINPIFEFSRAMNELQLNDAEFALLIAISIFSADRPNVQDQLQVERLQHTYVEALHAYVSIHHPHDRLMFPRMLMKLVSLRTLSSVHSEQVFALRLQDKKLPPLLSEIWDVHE
Chain of Myc proto-oncogene protein (Homo sapiens) (P01106 whole entry, looked up): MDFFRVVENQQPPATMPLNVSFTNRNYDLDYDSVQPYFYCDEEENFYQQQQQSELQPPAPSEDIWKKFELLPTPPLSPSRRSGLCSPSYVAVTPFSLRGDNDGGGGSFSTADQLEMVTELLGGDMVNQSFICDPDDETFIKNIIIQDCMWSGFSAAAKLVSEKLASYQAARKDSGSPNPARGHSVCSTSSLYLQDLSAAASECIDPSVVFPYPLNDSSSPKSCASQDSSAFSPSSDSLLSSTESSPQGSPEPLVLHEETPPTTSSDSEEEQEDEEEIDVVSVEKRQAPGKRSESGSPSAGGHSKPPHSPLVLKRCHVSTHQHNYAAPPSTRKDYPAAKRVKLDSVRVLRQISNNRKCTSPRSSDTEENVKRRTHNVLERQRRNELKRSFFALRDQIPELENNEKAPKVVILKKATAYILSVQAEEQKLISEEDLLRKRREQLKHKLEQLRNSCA
Chain of Hepatocyte nuclear factor 4-alpha (Homo sapiens) (P41235 whole entry, looked up): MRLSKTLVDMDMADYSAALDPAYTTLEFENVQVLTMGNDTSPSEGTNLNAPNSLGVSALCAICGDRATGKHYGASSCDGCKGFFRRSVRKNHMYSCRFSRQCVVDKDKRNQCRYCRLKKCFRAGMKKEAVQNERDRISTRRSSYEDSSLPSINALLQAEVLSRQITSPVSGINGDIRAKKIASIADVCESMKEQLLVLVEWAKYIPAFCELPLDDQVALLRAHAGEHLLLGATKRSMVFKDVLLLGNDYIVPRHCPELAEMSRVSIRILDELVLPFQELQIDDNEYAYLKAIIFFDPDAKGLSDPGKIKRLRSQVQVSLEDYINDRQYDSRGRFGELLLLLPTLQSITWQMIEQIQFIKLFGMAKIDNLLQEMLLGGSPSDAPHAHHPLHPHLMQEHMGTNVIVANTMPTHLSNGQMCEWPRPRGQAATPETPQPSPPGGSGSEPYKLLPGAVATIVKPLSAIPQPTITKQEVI
Chain of Cellular tumor antigen p53 (Homo sapiens) (P04637 whole entry, looked up): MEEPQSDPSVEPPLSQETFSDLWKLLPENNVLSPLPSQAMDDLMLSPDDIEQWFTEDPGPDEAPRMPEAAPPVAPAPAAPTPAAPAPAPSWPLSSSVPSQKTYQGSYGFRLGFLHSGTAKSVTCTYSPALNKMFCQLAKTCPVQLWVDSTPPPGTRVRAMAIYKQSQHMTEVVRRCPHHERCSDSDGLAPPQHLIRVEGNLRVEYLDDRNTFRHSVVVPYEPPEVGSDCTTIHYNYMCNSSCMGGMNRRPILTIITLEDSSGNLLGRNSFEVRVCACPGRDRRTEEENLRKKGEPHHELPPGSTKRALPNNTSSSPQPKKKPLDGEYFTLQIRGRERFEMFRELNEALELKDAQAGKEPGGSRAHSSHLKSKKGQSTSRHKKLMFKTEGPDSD

CCC[Si](OC)(OC)OC
inactive: [1] | [2] | [3] | [4] | [5] | [6] | [7] | [8] | [9] | [10] | [11] | [12] | [13]

CCC(C)(O)CCCC(C)C (configuration not stated)
inactive: [14] | [2] | [5] | [6] | [7] | [8] | [9] | [10] | [11] | [12] | [13]

COC(Cc1ccccc1)OC
inactive: [1] | [2] | [3] | [15] | [4] | [5] | [6] | [7] | [8] | [9] | [11] | [12]

Cc1ccc(C)c(OCCCC(C)(C)C(=O)O)c1
inactive: [1] | [2] | [3] | [15] | [4] | [6] | [7] | [8] | [9] | [10] | [11] | [12]

C=CC(C)(CCC=C(C)C)OC(=O)C=Cc1ccccc1 (configuration not stated)
inactive: [14] | [2] | [15] | [6] | [7] | [8] | [9] | [10] | [12] | [13]
active: [11] 32.9 µM

CCCCNS(=O)(=O)c1ccc(C)cc1
inactive: [1] | [2] | [15] | [5] | [6] | [7] | [8] | [9] | [11] | [12] | [13]

CCCCCCCCCCCCCCCCCCOS(=O)(=O)O
inactive: [1] | [2] | [3] | [6] | [9] | [12]
active: [5] 179 µM | [7] 49.5 µM | [8] 33.4 µM | [10] 58.1 µM | [11] 13.7 µM | [13] 18.4 µM

CCC(C)N (configuration not stated)
inactive: [1] | [3] | [15] | [6] | [7] | [8] | [9] | [10] | [11] | [12]

CC1=CCC(C(C)C)C=C1 (configuration not stated)
active: [11] 25.3 µM
inactive: [1] | [2] | [3] | [15] | [5] | [6] | [7] | [8] | [9] | [12] | [13]

CC(=O)/C=C/C1C(C)=CCCC1(C)C (configuration not stated)
inactive: [14] | [4] | [5] | [6] | [7] | [8] | [9] | [11] | [12]

CCCCc1ccc(Cl)cc1
inactive: [14] | [15] | [4] | [5] | [6] | [7] | [8] | [9] | [11] | [12] | [13]

NNS(=O)(=O)c1ccc(Oc2ccc(S(=O)(=O)NN)cc2)cc1
inactive: [1] | [2] | [3] | [4] | [5] | [6] | [7] | [8] | [9] | [10] | [11] | [12] | [13]
